Measurements from PubChem BioAssay AID2625 (National Center for Advancing Translational Sciences (NCATS), 2010).
Records with an inconclusive call do not appear. Calls of active or inactive are those of the source. Calls follow the shape of the dose curve; as a rule, active = well fitted curve in the direction sought with a large enough effect; inconclusive = small, poorly fitted or top-dose-only effect, or effect the other way, or another doubt; inactive = no such curve, though single readings can be large or run the other way.

Target: Pyruvate kinase PKLR (Homo sapiens) (UniProt P30613)
Experiment: Secondary LDH Assay for Activators of Human Liver Pyruvate Kinase: for Probe SAR
Conditions: purified hPK-L, LDH-coupled NADH fluorescence kinetic; series mostly up to 58.2 µM
Outline: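 Purified hPK-L (10 nM) coupled to LDH (1 uM) in pH 8.0 Tris with 0.1 mM PEP, 4 mM ADP, 0.2 mM NADH. Initial rates from kinetic NADH fluorescence depletion over 3–6 min, normalised to uninhibited and fructose-bis-phosphate EC100 activation.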

Chain of Pyruvate kinase PKLR (Homo sapiens) (P30613 whole entry, looked up): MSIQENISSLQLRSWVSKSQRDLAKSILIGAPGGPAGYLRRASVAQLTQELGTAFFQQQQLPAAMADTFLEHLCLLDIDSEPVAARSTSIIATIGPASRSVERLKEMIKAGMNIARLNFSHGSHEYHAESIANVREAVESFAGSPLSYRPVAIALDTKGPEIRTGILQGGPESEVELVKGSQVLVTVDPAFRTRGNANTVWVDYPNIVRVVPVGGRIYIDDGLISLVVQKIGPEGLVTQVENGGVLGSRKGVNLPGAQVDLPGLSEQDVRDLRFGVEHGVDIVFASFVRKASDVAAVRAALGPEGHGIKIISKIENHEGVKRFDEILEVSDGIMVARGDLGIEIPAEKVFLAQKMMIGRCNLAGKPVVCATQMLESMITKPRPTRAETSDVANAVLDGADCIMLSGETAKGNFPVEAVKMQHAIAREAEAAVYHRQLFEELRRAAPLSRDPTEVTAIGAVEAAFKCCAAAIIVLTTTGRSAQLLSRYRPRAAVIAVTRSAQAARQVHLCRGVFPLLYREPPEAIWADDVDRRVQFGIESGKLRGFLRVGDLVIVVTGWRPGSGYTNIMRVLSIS

outcome, inactive:
COc1ccccc1NS(=O)(=O)c1ccc2c(c1)CCC(=O)N2
O=C1CCc2cc(S(=O)(=O)Nc3ccccn3)ccc2N1
COc1cccc(N2C(=O)c3ccccc3C2=O)c1
Cc1ccc(N2C(=O)c3ccccc3C2=O)c(C)c1
Cc1ccccc1NS(=O)(=O)c1ccc2c(c1)CCC(=O)N2
Cc1ccc(NS(=O)(=O)c2ccc3c(c2)N(C)CCO3)cc1C
O=C1c2ccccc2C(=O)N1c1cccc2ccncc12
Nc1cc(S(=O)(=O)N2CCN(S(=O)(=O)c3ccc4c(c3)OCCO4)CC2)ccn1
COc1ccccc1N1C(=O)c2ccccc2C1=O
O=S1(=O)N=C(Oc2ccc(Cl)cc2)c2ccccc21
O=S(=O)(c1ccc2c(c1)OCCO2)N1CCN(S(=O)(=O)c2c(F)cccc2F)CC1
Cc1ccc(NS(=O)(=O)c2cc3c(cc2-c2ccsc2)NC(=O)CO3)cc1C
Cc1cc(C)n2c(Nc3ccccc3)c(-c3ccc(C)o3)nc2n1
Cc1ccc(NS(=O)(=O)c2cc3c(cc2N(C)C)NC(=O)CC3)cc1C
O=C1c2ccccc2C(=O)N1Cc1ccccn1
Cc1ccc(NS(=O)(=O)c2ccc3c(c2)CCC(=O)N3)cc1Cl
O=C1c2ccccc2C(=O)N1c1ccc(Cl)cc1
O=C1CCc2cc(Cl)c(S(=O)(=O)Nc3ccc(Cl)c(Cl)c3)cc2N1
Cc1ccc(-c2nc3ccc(Cl)cn3c2Nc2ccccc2)o1
Cc1ccc(NS(=O)(=O)c2cc3c(cc2Cl)NC(=O)CO3)cc1C
Cc1ccc(NS(=O)(=O)c2ccc3c(c2)N(C)C(=O)CO3)cc1C
Cc1ccc(NS(=O)(=O)c2ccc3c(c2)C(Cl)(Cl)C(=O)N3)cc1C
Cc1ccc(NS(=O)(=O)c2cc3c(cc2F)NC(=O)CC3)cc1Cl
COc1ccc(S(=O)(=O)Nc2ccc(C)c(C)c2)cc1
